Experimental data taken from PubChem BioAssay (Tox21).
Records with an inconclusive call do not appear. The source made the active and inactive calls. Unless noted, calls come from the whole dose curve; as a rule, active = well fitted curve in the direction sought with a large enough effect in the repeat runs; inconclusive = weak or mixed curves; inactive = no such curve, though single readings can be large; an effect the other way counts as inactive or inconclusive.

Tests used:
[1] = qHTS assay to identify aromatase inhibitors - cell viability counter screen (AID 743084);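 note: cells stimulated with testosterone during compound exposure; nearly all actives have a fitted effect of over 55% in size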
[2] = target: Aryl hydrocarbon receptor (Homo sapiens) (UniProt P35869); assay: qHTS assay to identify small molecule that activate the aryl hydrocarbon receptor (AhR) signaling pathway (AID 743085); note: nearly all actives have a fitted effect of over 15% in size; note: potency is the fitted concentration of half-maximal effect;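 for activation: HG2L7.5c1 human HepG2 liver cells with stably integrated DRE-driven firefly reporter; series mostly up to about 70 µM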
Aryl hydrocarbon receptor (Homo sapiens), sequence (P35869 whole entry, looked up): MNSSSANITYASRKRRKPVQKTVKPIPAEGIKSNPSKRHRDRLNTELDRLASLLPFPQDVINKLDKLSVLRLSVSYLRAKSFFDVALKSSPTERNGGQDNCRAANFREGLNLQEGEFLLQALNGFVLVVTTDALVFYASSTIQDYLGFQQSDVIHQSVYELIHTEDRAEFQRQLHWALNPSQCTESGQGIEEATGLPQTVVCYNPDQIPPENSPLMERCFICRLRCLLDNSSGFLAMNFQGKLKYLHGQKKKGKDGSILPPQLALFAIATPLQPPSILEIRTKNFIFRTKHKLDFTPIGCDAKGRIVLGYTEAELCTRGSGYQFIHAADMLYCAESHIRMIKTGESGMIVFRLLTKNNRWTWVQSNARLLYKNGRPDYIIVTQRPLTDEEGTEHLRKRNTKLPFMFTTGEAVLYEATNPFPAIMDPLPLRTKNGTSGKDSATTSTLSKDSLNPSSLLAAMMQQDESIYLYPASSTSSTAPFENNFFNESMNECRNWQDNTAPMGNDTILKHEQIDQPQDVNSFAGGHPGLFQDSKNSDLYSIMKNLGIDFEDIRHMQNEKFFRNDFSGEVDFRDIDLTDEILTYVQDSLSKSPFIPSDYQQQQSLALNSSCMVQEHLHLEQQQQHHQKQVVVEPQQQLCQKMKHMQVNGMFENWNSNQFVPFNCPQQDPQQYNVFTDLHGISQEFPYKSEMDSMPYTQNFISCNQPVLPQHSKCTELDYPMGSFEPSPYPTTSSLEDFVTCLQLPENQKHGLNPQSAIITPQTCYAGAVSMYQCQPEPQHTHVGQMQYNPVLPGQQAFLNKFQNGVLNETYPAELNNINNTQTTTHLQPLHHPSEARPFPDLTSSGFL
Procedure, shortened: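 Cell line HG2L7.5c1 (human hepatoma, 20× DRE-luc). Plated, 5 h 37C, compound/DMSO added, 24 h 37C. CellTiter-Fluor 30 min 37C → fluorescence; then ONE-Glo 30 min RT → luminescence.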

[3] = qHTS assay to identify small molecule that activate the aryl hydrocarbon receptor (AhR) signaling pathway - cell viability counter screen (AID 743086);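 note: HepG2 liver cells carrying the AhR DRE luciferase reporter; series mostly up to about 70 µM; nearly all actives have a fitted effect of over 45% in size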
Procedure, shortened: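 HepG2-AhR-luc (HG2L7.5c1) cells, 4000/well, treated 24 h at 37 C with compound; viability measured as CellTiter-Fluor fluorescence after 30 min in the same wells as the luciferase read.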

[4] = target: Peroxisome proliferator-activated receptor gamma (Homo sapiens) (UniProt P37231); assay: qHTS assay to identify small molecule agonists of the peroxisome proliferator-activated receptor gamma (PPARg) signaling pathway (AID 743094; active = well fitted activation curve with a large enough effect in the signal ratio in the repeat runs, not every such curve was filed as active; the % refers to the signal ratio)
Peroxisome proliferator-activated receptor gamma (Homo sapiens), sequence (P37231 whole entry, looked up): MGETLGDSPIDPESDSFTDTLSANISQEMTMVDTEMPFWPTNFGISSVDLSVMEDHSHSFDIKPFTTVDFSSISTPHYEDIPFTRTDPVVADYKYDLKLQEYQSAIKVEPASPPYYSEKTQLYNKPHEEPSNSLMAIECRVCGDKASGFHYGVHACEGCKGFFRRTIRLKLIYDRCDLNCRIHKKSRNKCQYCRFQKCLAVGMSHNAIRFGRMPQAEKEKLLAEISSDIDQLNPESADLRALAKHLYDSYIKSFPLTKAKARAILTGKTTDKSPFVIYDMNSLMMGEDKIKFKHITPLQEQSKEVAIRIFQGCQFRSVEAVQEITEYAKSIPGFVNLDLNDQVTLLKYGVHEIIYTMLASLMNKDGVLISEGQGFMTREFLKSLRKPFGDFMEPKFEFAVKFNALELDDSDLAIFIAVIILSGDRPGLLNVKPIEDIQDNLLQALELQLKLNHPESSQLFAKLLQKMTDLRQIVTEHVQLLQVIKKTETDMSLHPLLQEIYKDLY
Procedure, shortened: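 Beta-lactamase FRET fluorescence was the read-out after a 1 h room-temperature substrate step, following 17 h compound treatment at 37C of HEK293H cells expressing a UAS-driven bla reporter responsive to PPARg.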

[5] = target: Peroxisome proliferator-activated receptor gamma (Homo sapiens) (UniProt P37231); assay: qHTS assay to identify small molecule antagonists of the peroxisome proliferator-activated receptor gamma (PPARg) signaling pathway (AID 743191; calls by dose curve; note: series mostly up to about 63 µM; nearly all actives have a fitted effect of over 30% in size)
Procedure, shortened: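 GeneBLAzer PPARg UAS-bla HEK293H cells, 5 h post-plating, exposed to compounds 17 h at 37C. LiveBLAzer B/G FRET substrate added for 1 h at room temperature; beta-lactamase reporter read by fluorescence intensity.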

[6] = qHTS assay to identify small molecule antagonists of the peroxisome proliferator-activated receptor gamma (PPARg) signaling pathway - cell viability counter screen (AID 743194); note: nearly all actives have a fitted effect of over 55% in size
Procedure, shortened: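 Cytotoxicity counter screen in PPARg-bla HEK293H cells, same wells as reporter assay. Compounds plus 50 nM rosiglitazone (final) for 17 h at 37 C, then viability read by CellTiter-Glo luminescence.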

[7] = qHTS assay for small molecule agonists of the antioxidant response element (ARE) signaling pathway (AID 743202; active = well fitted activation curve with a large enough effect in the signal ratio in the repeat runs, not every such curve was filed as active; the % refers to the signal ratio; note: potency is the fitted concentration of half-maximal effect)
Procedure, shortened: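 Agonist mode reporter screen: HepG2 cells with ARE-controlled beta-lactamase are incubated with test compounds for 16 h at 37 C, and beta-lactamase activity is measured as fluorescence of cleaved B/G FRET substrate.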

[8] = qHTS assay for small molecule agonists of the antioxidant response element (ARE) signaling pathway - cell viability counter screen (AID 743203; calls by dose curve; note: nearly all actives have a fitted effect of over 55% in size)
Procedure, shortened: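 HepG2 cells carrying ARE-driven beta-lactamase; 2,000 cells/well; 5 hrs plating; compound pinned from DMSO; 16 hrs 37C/5% CO2; CellTiter-Glo added; 30 min RT; luminescence.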

[9] = qHTS assay for small molecule activators of the heat shock response signaling pathway - cell viability counter screen (AID 743209); note: nearly all actives have a fitted effect of over 50% in size
Procedure, shortened: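 Luminescence from CellTiter-Glo, added after the beta-lactamase FRET read, gave the viability signal. Cells were HSE-bla HeLa treated with DMSO-dissolved compounds for 5 h at 37 C following overnight plating.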

[10] = qHTS assay for small molecule activators of the heat shock response signaling pathway (AID 743210; active = well fitted activation curve with a large enough effect in the signal ratio in the repeat runs, with a control signal flat, not every such curve was filed as active; the % refers to the signal ratio;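 note: HeLa cells with beta-lactamase reporter driven by heat shock elements; series mostly up to about 63 µM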)
Procedure, shortened: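 Quantitative high-throughput format using an engineered HeLa line in which heat shock response elements drive beta-lactamase; after 5 h with compound, cells received a B/G FRET substrate and fluorescence was read.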

[11] = qHTS assay to identify small molecule agonists of the peroxisome proliferator-activated receptor delta (PPARd) signaling pathway - cell viability counter screen (AID 743211); note: nearly all actives have a fitted effect of over 55% in size
Procedure, shortened: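 HEK293H PPARd-bla, 3000 cells/well; 5 h preincubation 37C/5% CO2; cpd in DMSO, 17 h 37C; B/G FRET substrate 2 h RT; CellTiter-Glo 30 min RT, luminescence.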

[12] = qHTS assay to identify small molecule antagonists of the peroxisome proliferator-activated receptor delta (PPARd) signaling pathway - cell viability counter screen (AID 743213); note: nearly all actives have a fitted effect of over 50% in size
Procedure, shortened: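 Same-well viability: cells pre-incubated 5 h, dosed with compound plus 300 nM L165041, kept 17 h at 37 C, FRET substrate 2 h RT, then CellTiter-Glo 30 min RT and luminescence.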

[13] = qHTS assay to identify small molecule agonists of the farnesoid-X-receptor (FXR) signaling pathway - cell viability counter screen (AID 743218); note: nearly all actives have a fitted effect of over 45% in size
Procedure, shortened: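 HEK 293T FXR-bla cells; 5 h pre-incubation, 16 h compound exposure at 37 C; LiveBLAzer substrate 2 h RT, then CellTiter-Glo 30 min RT, luminescence.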

[14] = qHTS assay to identify small molecule antagonists of the farnesoid-X-receptor (FXR) signaling pathway - cell viability counter screen (AID 743221; active = well fitted cell-killing curve with a large enough effect in the repeat runs, not every such curve was filed as active; note: nearly all actives have a fitted effect of over 50% in size)
Procedure, shortened: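 Luminescence from CellTiter-Glo measures cytotoxicity in GeneBLAzer FXR-UAS-bla HEK 293T cells. Cells were exposed to compounds with 50 uM chenodeoxycholic acid (final) for 16 h at 37 C, in wells also used for the reporter readout.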

[15] = target: Vitamin D3 receptor (Homo sapiens) (UniProt P11473); assay: qHTS assay to identify small molecule antagonists of the vitamin D receptor (VDR) signaling pathway (AID 743223; active = well fitted inhibition curve with a large enough effect in the signal ratio in the repeat runs, not every such curve was filed as active; the % refers to the signal ratio)
Vitamin D3 receptor (Homo sapiens), sequence (P11473 whole entry, looked up): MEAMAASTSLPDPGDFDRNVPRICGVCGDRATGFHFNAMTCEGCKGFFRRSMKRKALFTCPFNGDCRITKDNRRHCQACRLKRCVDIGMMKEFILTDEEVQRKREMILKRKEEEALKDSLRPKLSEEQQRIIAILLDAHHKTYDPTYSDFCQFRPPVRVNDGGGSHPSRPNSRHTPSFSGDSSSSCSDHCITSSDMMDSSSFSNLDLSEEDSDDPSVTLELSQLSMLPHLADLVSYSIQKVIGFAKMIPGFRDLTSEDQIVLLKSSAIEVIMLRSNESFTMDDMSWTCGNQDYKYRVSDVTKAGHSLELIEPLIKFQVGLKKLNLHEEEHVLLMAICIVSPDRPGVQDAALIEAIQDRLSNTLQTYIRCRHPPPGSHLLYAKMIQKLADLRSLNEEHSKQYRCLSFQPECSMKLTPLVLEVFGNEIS
Procedure, shortened: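 Antagonist mode uses 1alpha,25-dihydroxyvitamin D3 at 3 nM final as stimulus. VDR-bla cells receive compounds in DMSO, incubate 16 h at 37C, then a beta-lactamase FRET substrate for 2 h at room temperature before fluorescence measurement.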

[16] = target: Bile acid receptor (Homo sapiens) (UniProt Q96RI1); assay: qHTS assay to identify small molecule agonists of the farnesoid-X-receptor (FXR) signaling pathway (AID 743220; active = well fitted activation curve with a large enough effect in the signal ratio in the repeat runs, not every such curve was filed as active; the % refers to the signal ratio)
Bile acid receptor (Homo sapiens), sequence (Q96RI1 whole entry, looked up): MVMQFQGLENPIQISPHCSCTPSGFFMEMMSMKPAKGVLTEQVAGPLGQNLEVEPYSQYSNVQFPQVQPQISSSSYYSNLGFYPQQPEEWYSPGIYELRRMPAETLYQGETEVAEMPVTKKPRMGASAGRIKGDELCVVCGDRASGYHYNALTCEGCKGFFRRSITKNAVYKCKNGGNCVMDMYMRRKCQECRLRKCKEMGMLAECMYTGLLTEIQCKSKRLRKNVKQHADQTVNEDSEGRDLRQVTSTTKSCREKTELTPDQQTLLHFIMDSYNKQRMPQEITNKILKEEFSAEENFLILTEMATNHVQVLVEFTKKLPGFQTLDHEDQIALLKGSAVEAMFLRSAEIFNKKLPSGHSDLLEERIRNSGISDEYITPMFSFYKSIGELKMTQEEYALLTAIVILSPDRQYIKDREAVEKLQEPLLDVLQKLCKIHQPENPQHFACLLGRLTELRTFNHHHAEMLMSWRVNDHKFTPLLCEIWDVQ
Procedure, shortened: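 Beta-lactamase reporter under UAS control in GeneBLAzer FXR HEK 293T cells (5000/well) measured with LiveBLAzer FRET substrate after 2 h at room temperature. Compound exposure lasted 16 h at 37C.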

[17] = target: Vitamin D3 receptor (Homo sapiens) (UniProt P11473); assay: qHTS assay to identify small molecule agonists of the vitamin D receptor (VDR) signaling pathway (AID 743222; calls by dose curve)
Procedure, shortened: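 VDR-bla cells, 2,000/well; 4 h preincubation 37C; cpd (DMSO) 16 h; LiveBLAzer B/G substrate 2 h RT; fluorescence intensity read.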

[18] = target: Peroxisome proliferator-activated receptor delta (Homo sapiens) (UniProt Q03181); assay: qHTS assay to identify small molecule agonists of the peroxisome proliferator-activated receptor delta (PPARd) signaling pathway (AID 743212; calls by dose curve)
Peroxisome proliferator-activated receptor delta (Homo sapiens), sequence (Q03181 whole entry, looked up): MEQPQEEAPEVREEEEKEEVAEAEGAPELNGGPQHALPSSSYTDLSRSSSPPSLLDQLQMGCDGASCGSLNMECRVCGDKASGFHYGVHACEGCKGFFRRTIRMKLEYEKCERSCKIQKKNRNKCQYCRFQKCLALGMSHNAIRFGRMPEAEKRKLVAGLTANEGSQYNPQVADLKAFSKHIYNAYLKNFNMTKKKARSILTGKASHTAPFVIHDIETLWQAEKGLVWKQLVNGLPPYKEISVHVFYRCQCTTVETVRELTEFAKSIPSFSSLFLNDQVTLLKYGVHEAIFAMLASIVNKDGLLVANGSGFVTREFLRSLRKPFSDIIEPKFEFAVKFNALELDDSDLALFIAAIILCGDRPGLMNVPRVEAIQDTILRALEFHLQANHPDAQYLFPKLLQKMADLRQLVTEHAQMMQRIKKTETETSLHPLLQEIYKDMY
Procedure, shortened: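 Quantitative high-throughput agonist screen in a HEK293H beta-lactamase reporter line under UAS control. Compounds in DMSO, at 37 C. Fluorescence read after 2 h with FRET substrate at room temperature.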

[19] = target: Peroxisome proliferator-activated receptor delta (Homo sapiens) (UniProt Q03181); assay: qHTS assay to identify small molecule antagonists of the peroxisome proliferator-activated receptor delta (PPARd) signaling pathway (AID 743215; active = well fitted inhibition curve with a large enough effect in the signal ratio in the repeat runs, not every such curve was filed as active; the % refers to the signal ratio;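 note: cells stimulated with agonist L165041 at 300 nM final during compound exposure; series mostly up to about 62 µM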)
Procedure, shortened: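 Read-out is beta-lactamase FRET fluorescence, measured 2 h after substrate addition at room temperature. Beforehand, UAS-bla HEK293H cells carrying the PPARd reporter were exposed to compounds with L165041 at 300 nM final for 17 h at 37 C.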

[20] = target: Bile acid receptor (Homo sapiens) (UniProt Q96RI1); assay: qHTS assay to identify small molecule antagonists of the farnesoid-X-receptor (FXR) signaling pathway (AID 743217; active = well fitted inhibition curve with a large enough effect in the signal ratio in the repeat runs, not every such curve was filed as active; the % refers to the signal ratio)
Procedure, shortened: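 HEK 293T FXR-UAS-bla, 5000 cells/well; compound + CDCA 50 uM final; 16 h, 37 °C; B/G FRET substrate 2 h RT; fluorescence.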

Measured: Potency

CC(C)c1ccc2oc3nc(N)c(C(=O)O)cc3c(=O)c2c1
active: [2] 841 nM | [7] 23.7 µM
not listed: [16] | [17] | [18] | [19] | [20]
inactive: all other assays above

CC(CCO)CCCC(C)(C)O (stereo not given)
not listed: [7] | [18] | [19] | [20]
inactive: all other assays above

Nc1cc(N)cc(C(=O)O)c1
not listed: [7] | [13]
inactive: all other assays above

CCc1cc(S(=O)(=O)O)c2cc(C(C)C)cccc1-2
not listed: [7] | [16] | [17] | [20]
inactive: all other assays above

Cc1nccn1CC1CCc2c(c3ccccc3n2C)C1=O (stereo not given)
not listed: [7] | [16] | [18] | [19] | [20]
inactive: all other assays above

NCCNC(=O)c1ccc(Cl)cn1
not listed: [16] | [18] | [19] | [20]
inactive: all other assays above

Cc1ncc(CSSCc2cnc(C)c(O)c2CO)c(CO)c1O
not listed: [9] | [10]
inactive: all other assays above

OC[C@H]1O[C@@H]2O[C@H]3[C@H](O)[C@@H](O)[C@@H](O[C@H]4[C@H](O)[C@@H](O)[C@@H](O[C@H]5[C@H](O)[C@@H](O)[C@@H](O[C@H]6[C@H](O)[C@@H](O)[C@@H](O[C@H]7[C@H](O)[C@@H](O)[C@@H](O[C@H]8[C@H](O)[C@@H](O)[C@@H](O[C@H]9[C@H](O)[C@@H](O)[C@@H](O[C@H]1[C@H](O)[C@H]2O)O[C@@H]9CO)O[C@@H]8CO)O[C@@H]7CO)O[C@@H]6CO)O[C@@H]5CO)O[C@@H]4CO)O[C@@H]3CO
not listed: [16] | [18] | [19] | [20]
inactive: all other assays above
